An excerpt weighted towards active compounds, which were near 5.4% of everything screened.
PHOSPHO1 block = blocks human PHOSPHO1 phosphatase activity; Q8TCT1; recombinant PHOSPHO1, absorbance phosphatase assay; inhibition, % at 13.3 µM; hit rate 1.1% among 290,000; AID 1565; in the data active = inhibition above about 60%
Target sequence (Q8TCT1 whole entry, looked up): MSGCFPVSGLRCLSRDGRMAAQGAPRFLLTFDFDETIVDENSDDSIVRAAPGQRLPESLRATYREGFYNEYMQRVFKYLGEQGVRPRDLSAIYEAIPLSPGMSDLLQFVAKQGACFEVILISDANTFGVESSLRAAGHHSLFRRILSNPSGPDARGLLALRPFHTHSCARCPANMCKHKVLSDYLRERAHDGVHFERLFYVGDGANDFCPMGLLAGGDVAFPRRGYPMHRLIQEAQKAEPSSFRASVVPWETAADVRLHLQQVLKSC
A3A deaminase = inhibitors of human APOBEC3A DNA deaminase | recombinant A3A, FAM/TAMRA ssDNA deamination fluorescence | inhibition, % at 20 µM | hit rate 0.41% among 330,000;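 active = at least 40% inhibition at 20 µM here, with at most 30% in a related deaminase screen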;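 note: plate controls were A3A with DMSO for no effect and wells lacking A3A enzyme for full effect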
Target sequence (P31941 whole entry, looked up): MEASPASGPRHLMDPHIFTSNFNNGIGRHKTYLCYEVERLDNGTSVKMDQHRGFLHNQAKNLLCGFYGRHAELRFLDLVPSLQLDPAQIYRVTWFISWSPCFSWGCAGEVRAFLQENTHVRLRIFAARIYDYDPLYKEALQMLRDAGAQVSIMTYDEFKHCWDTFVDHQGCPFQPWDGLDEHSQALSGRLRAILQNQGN
rCAG RNA binder = binds r(CAG) RNA repeats; r(CAG) RNA repeat, TO-PRO-1 dye displacement fluorescence; inhibition, % at 3 µM; hit rate 1.3% among 370,000;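 active = inhibition above the plate cutoff, the mean of all test compounds on that plate plus 3 SD, cut at about 35% in these data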;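 note: 0% = DMSO alone and 100% = 100 µM mitoxantrone as full dye displacement; higher means more dye released from RNA so lower well fluorescence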
ALR inh = human ALR oxidase inhibition via reduced H2O2. purified ALR, DTT oxidation, H2O2 HRP-luminol luminescence. inhibition, % (no concentration beside the values). hit rate 3.8% among 290,000;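 active = mean replicate inhibition above about 79%, with every replicate also reaching it, limit read from the data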
aDG glyco up = increases alpha dystroglycan glycosylation. Pro5-aDG cells, alpha-DG glycosylation AlphaScreen (IIH6); 0% Pro5, 100% B10-LARGE cell signal. activation, % at 10 µM. hit rate 0.22% among 360,000. AID 624168;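 active = activation of at least 8% versus controls, or a plate z-score of at least 8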;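 note: Pro5 are CHO cells carrying HIG-tagged alpha-DG that lacks glycosylation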
A3G deaminase = blocks human APOBEC3G single-stranded DNA deamination; hit rate 0.28% among 330,000; inhibition, % at 20 µM; recombinant A3G, ssDNA deamination FAM/TAMRA fluorescence;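 active = inhibition of at least 40% at 20 µM, with no more than 30% in the related APOBEC3A deaminase screen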;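 note: plate controls were DMSO wells with A3G for no effect and wells lacking A3G enzyme for full effect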
rCAG bind conf = r(CAG) RNA repeat binding, confirmation | AID 652065 | shares compounds with rCAG RNA binder | hit rate 70% among 4,300 | TO-PRO-1 dye displacement fluorescence | inhibition, % at 3 µM;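 active = inhibition above a per-plate cutoff, the mean inhibition of sample wells plus 3 SD, cut at about 35% in these data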;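 note: loss of TO-PRO-1 fluorescence as compound displaces dye from 1x1 AA loop RNA; 0% = DMSO only wells and 100% = 100 µM mitoxantrone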
DNA CAG counter = disrupts DNA CAG TO-PRO-1 complex, flagging rCAG hits; shares compounds with rCAG RNA binder; d(CAG) DNA oligo TO-PRO-1 dye displacement, fluorescence; inhibition, % at 3 µM; hit rate 94% among 4,300; AID 652068;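 active = inhibition above its plate's cutoff, the mean test-well inhibition plus 3 SD, cut at about 4.8% in these data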;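 note: 0% = DNA dye mix with DMSO and 100% = 100 µM mitoxantrone; hits displace the dye from DNA and so lower well fluorescence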
dCAG dye DR = disrupts DNA CAG TO-PRO-1 complex in dose response; shares compounds with rCAG RNA binder; IC50, µM; DNA CAG/GTC duplex TO-PRO-1 dye displacement fluorescence; hit rate 20% among 250; in the data active = IC50 below about 10 µM
Active calls of the source: *; i = inactive; . = not tested or not shown.

SMILES	PHOSPHO1 block	A3A deaminase	rCAG RNA binder	ALR inh	aDG glyco up	A3G deaminase	rCAG bind conf	DNA CAG counter	others
CN(NC(=O)C(=O)NCc1ccco1)C(=O)NC1CCCCC1	.	.	2	.	.	.	.	.
O=C(Nc1ccc(O)cc1C(=O)O)c1ccc2c(c1)C(=O)N(Cc1ccco1)C2=O	-3	10	73*	54	0	1	86*	50*
CC(C)c1cc(C(=O)NNC(=S)NCc2ccco2)c(O)c(C(C)C)c1	-4	-4	65*	.	0	-5	58*	24*
Cc1ccc(CNC(=O)C(NS(=O)(=O)c2cccs2)C(C)C)cc1 (configuration not stated)	-14	1	0	.	0	-4	.	.
CC1(C(=O)NS(=O)(=O)c2ccc(Cl)s2)CCN1C(=O)Cc1ccc(Cl)cc1Cl (configuration not stated)	.	.	40*	.	0	.	40*	11*
COC(=O)[C@]12C[C@H](CC(=O)NCC34CC5CC(CC(C5)C3)C4)C(=O)N(Cc3cccc4ccccc34)C1=C[C@H](COCc1ccccc1)O[C@@H]2C	.	.	10	.	.	.	.	.
O=C(O)c1[nH]c2ccccc2c1C(c1cc(Cl)cc([N+](=O)[O-])c1O)c1c(C(=O)O)[nH]c2ccccc12	.	1	92*	.	0	-1	73*	37*
Cc1ccc(CN2CCCCC(NC(=O)Nc3ccccc3)C2=O)cc1 (configuration not stated)	.	.	3	.	.	.	.	.
C=CCN1[C@@H](C)COc2cc(N3CCSCC3)ccc2S1(=O)=O	.	.	0	.	.	.	.	.
COc1ccc(/C=C2\CC3(OC(=O)c4ccco4)CCCN2C3)cc1 (configuration not stated)	.	.	2	.	.	.	.	.
Cc1nn(CCc2nc(-c3ccco3)cs2)c2[nH]c(=O)cc(C(F)(F)F)c12	77*	62	58*	6	0	48	13	1
CN(C)S(=O)(=O)c1ccc(C(=O)Nc2cc3c(cc2C(=O)O)OCCCO3)cc1	24	-4	59*	6	0	-13	29	5.1*
COc1ccc(C(=O)/C=C/c2cccc(OCc3ccccc3)c2)cc1CSCC(=O)O	38	-5	60*	57	0	-7	83*	44*
CCc1nnc(NS(=O)(=O)c2ccc(NC(=O)/C=C/c3ccc(F)cc3)cc2)s1	23	-3	73*	98*	0	-9	50*	20*
CC1(C(=O)NS(=O)(=O)c2ccc(Cl)s2)CCN1C(=O)C1(c2ccccc2)CCCC1 (configuration not stated)	.	.	49*	.	0	.	51*	16*
Cc1ccc(-n2c(SCc3cccc(F)c3)nc3sc4c(c3c2=O)CCCC4)cc1	.	.	6	.	.	.	.	.
O=C1C(=Cc2cn(-c3ccccc3)nc2-c2ccc(OCc3ccccc3F)cc2)SC(=S)N1CCS(=O)(=O)O	.	.	72*	.	0	.	65*	45*
CC(C)=CCC/C(C)=C/CN1CC(=O)N2[C@H](C[C@@]3(n4ccc5ccccc54)c4ccccc4N(S(=O)(=O)c4ccccc4)[C@@H]23)C1=O	.	.	14	.	.	.	.	.
CCN1CCc2c(sc(N)c2C#N)C1	17	7	0	.	0	16	.	.
C[C@H](CO)N1C[C@H](C)[C@H](CN(C)C(=O)c2ccc3ccn(C)c3c2)OCc2cnnn2CCCC1=O	.	.	0	.	0	.	.	.
COc1ccc(Cc2n[nH]c(=S)n2NC(=O)Nc2ccc(Cl)c(Cl)c2)cc1	-109	-2	63*	.	0	0	37*	15*
COC(=O)[C@]12C[C@H](CC(=O)N3CCN(C(=O)C4CC4)CC3)C(=O)N(CCc3ccc(OC)c(OC)c3)C1=C[C@H](C(C)C)O[C@@H]2C1CC1	.	.	-1	.	.	.	.	.
CCC(=O)c1ccc(OCC(=O)OCC(=O)Nc2c(C)n(C)n(-c3ccccc3)c2=O)cc1	.	0	-6	-18	0	3	.	.
C[C@H]1c2cccc(O)c2C(=O)C2C(=O)C3(O)C(=O)C(C(N)=O)C(=O)[C@@H](N(C)C)[C@@H]3[C@@H](O)[C@@H]21 (some centres not stated)	.	2	9	.	1	-1	.	.
Cc1cc(=O)oc2cc(OCc3c(F)cccc3Cl)ccc12	.	.	3	.	.	.	.	.
SMILES	PHOSPHO1 block	A3A deaminase	rCAG RNA binder	ALR inh	aDG glyco up	A3G deaminase	rCAG bind conf	DNA CAG counter	others
C=CCNC(=O)c1onc(CSc2cccc3ccccc23)c1C(=O)O	3	1	40*	40	0	18	29	5.2*
COc1cccc(-c2nc(-c3ccccc3)c(-c3ccccc3)[nH]2)c1OCC(=O)O	20	-3	64*	5	0	-6	61*	19*
COC(=O)c1sc(S(=O)(=O)Nc2ccc(Br)cc2)c(C(=O)OC)c1C	-15	.	57*	10	0	.	42*	14*
Fc1ccc(-c2n[nH]c(=S)n2N=Cc2ccc(OCc3ccccc3)cc2)cc1	.	.	67*	.	.	.	47*	17*
COC(=O)c1cc2c(c3c4cc(C)ccc4n(S(=O)(=O)c4ccc(OC)cc4)c13)C(=O)N(Cc1ccccc1OC)C2	.	.	14	.	.	.	.	.
O=C1NC(c2ccc(-c3ccccc3[N+](=O)[O-])o2)C(C(=O)c2ccccc2)C(O)(C(F)(F)F)N1 (configuration not stated)	-11	-2	53*	-14	0	-6	1	0
COC(=O)CNC(=O)C1Nc2ccc(OC(F)(F)F)cc2C2C=CCC12 (configuration not stated)	.	-3	39*	-30	0	-11	1	0
COc1ccc(CN2C[C@@]3(O)CC[C@@H](O)[C@@H](OC)[C@@H]3[C@@](C)(O)[C@@H]2CC=C(C)C)cc1	.	.	-2	.	.	.	.	.
CC(CCN1CCC(C(O)(c2ccccc2)c2ccccc2)CC1)Oc1cc(F)cc(F)c1 (configuration not stated)	.	.	3	.	.	.	.	.
O=C(O)c1[nH]c2ccc(Br)cc2c1CCN1C(=O)c2cccc([N+](=O)[O-])c2C1=O	41	4	64*	-5	0	-1	42*	13*
CC(C)Oc1cccc(-c2n[nH]c(=S)n2N=Cc2cccc([N+](=O)[O-])c2)c1	.	.	51*	.	.	.	57*	17*
N#Cc1c(SCC(=O)Nc2ccc(C(F)(F)F)cc2)sc2c(O)cc(=O)[nH]c12	10	2	53*	95*	0	-3	30	11*
COc1ccc(N2CCN(C(c3cccs3)C(C)NC(=O)c3ccco3)CC2)cc1 (configuration not stated)	-35	-2	1	.	0	-4	.	.
CN1[C@@H](COCc2ccccc2)C=CS1(=O)=O	.	.	3	.	0	.	.	.
CC(C)(C)c1ccc(/C=N/Nc2cccc(C(=O)O)c2)cc1	2	2	20	9	0	2	.	.

Source: PubChem
